Each structure is given as a SMILES string.

The source of these data is the supplement of paper PMC13380429.

The subject of test [1] is Vero E6 infected with SARS-CoV-2. As to the kind of experiment: morphology score (similarity to uninfected cells); higher = more like uninfected cells. To be noted: 24 h.
Test [2] shares this test system. Briefly: SARS-CoV-2 infection rate relative to infected DMSO; higher = more infection, active = 60 or less. To be noted: 24 h.

Compound `CCCCCCNC(=O)n1cc(F)c(=O)[nH]c1=O` [carmofur] (0.833333 µM) came in with a morphology score in test [1] of 0.222. Also, in test [2], the SARS-CoV-2 infection rate is 96% (inactive).

In turn, `Nc1ncnc2c1ncn2[C@@H]1O[C@H](COP(=O)(O)OP(=O)(O)OP(=O)(O)OP(=O)(O)OC[C@H]2O[C@@H](n3cnc4c(N)ncnc43)[C@H](O)[C@@H]2O)[C@@H](O)[C@H]1O` [diadenosine-tetraphosphate] (10 µM) displayed a morphology score in test [1] of 0.0713. For the same compound, the SARS-CoV-2 infection rate in test [2] is 108% (inactive).

For `Clc1ccc(-c2nc3sccn3c2/C=N/OCc2ccc(Cl)c(Cl)c2)cc1` (10 µM), in test [1], the morphology score stood at 0.00562. Further, the SARS-CoV-2 infection rate in test [2] was 107% (inactive).

In test [1], `O=C(NCc1ccccc1)OCCO` [buramate] (10 µM) gave a morphology score of 0.237. In addition, the SARS-CoV-2 infection rate in test [2] was 84.5% (inactive).

In turn, `CCOC(=O)[C@H](CCc1ccccc1)N[C@@H](C)C(=O)N1C(=O)N(C)C[C@H]1C(=O)O` [imidapril] (10 µM) displayed a morphology score in test [1] of -0.0373. Moreover, the SARS-CoV-2 infection rate in test [2] is 117% (inactive).

In test [1], `CCN(CC)CCN[C@@H](C(=O)OCCC(C)C)c1ccccc1` [camylofine-chlorhydrate] (10 µM) registered a morphology score of 0.18. Moreover, in test [2], the SARS-CoV-2 infection rate is 98% (inactive).

For `CNC1CCCN(c2c(F)cc3c(=O)c(C(=O)O)cn(C4CC4)c3c2OC)C1` (stereo not drawn) [balofloxacin] (10 µM), the morphology score in test [1] was -0.103. In addition, the SARS-CoV-2 infection rate in test [2] is 104% (inactive).

In turn, `CCC[C@@H]1C[C@@H](C(=O)N[C@@H]([C@H]2O[C@H](SC)[C@H](O)[C@@H](O)[C@H]2O)[C@H](C)Cl)N(C)C1` (10 µM) came in with a morphology score in test [1] of -0.131. Further, the SARS-CoV-2 infection rate in test [2] is 102% (inactive).

In turn, `C=C(C)[C@@H]1CC=C(CO)CC1` [perillyl-alcohol] (10 µM) displayed a morphology score in test [1] of 0.0351. Moreover, the SARS-CoV-2 infection rate in test [2] was 100% (inactive).

In turn, `CN(C/C=C/C#CC(C)(C)C)Cc1cccc2ccccc12` [terbinafine] (10 µM) displayed a morphology score in test [1] of 0.413. For the same compound, the SARS-CoV-2 infection rate in test [2] was 81% (inactive).

On to `c1cc(OCCN2CCCCC2)cc(-c2n[nH]c3ccc(-c4nnc[nH]4)cc23)c1` (10 µM), for which the morphology score in test [1] came to 0.363. The SARS-CoV-2 infection rate in test [2] was 94.5% (inactive).

The compound `C#CCN1C(C)=C(C(=O)OC)C(c2cccc([N+](=O)[O-])c2)C(C(=O)OCC)=C1C` (stereo not drawn) (10 µM) displayed a morphology score in test [1] of 0.0591. Moreover, in test [2], the SARS-CoV-2 infection rate was 87.5% (inactive).

`Cc1cc(S(=O)(=O)O)c2c(C)ccc(C(C)C)cc1-2` [sodium-gualenate] (10 µM) had a morphology score in test [1] of 0.0593. In test [2], the SARS-CoV-2 infection rate is 96.5% (inactive).

Regarding `CCCCC/C=C\C/C=C\C/C=C\C/C=C\CCCC(=O)Nc1ccc(O)cc1` (10 µM), the morphology score in test [1] is 0.0145. For the same compound, in test [2], the SARS-CoV-2 infection rate is 106% (inactive).

`Clc1ccc(C(Cn2ccnc2)OCc2csc3c(Cl)cccc23)c(Cl)c1` (stereo not drawn) [sertaconazole] (10 µM) returned a morphology score in test [1] of 0.201. In test [2], the SARS-CoV-2 infection rate was 104% (inactive).

In test [1], `CC(C(=O)O)c1cccc(C(=O)c2ccccc2)c1` (stereo not drawn) [ketoprofen] (10 µM) showed a morphology score of 0.173. Moreover, the SARS-CoV-2 infection rate in test [2] is 102% (inactive).

As to `NC(=O)c1cnc(N[C@@H]2CCCC[C@@H]2N)nc1Nc1cccc(-n2nccn2)c1` (10 µM), the morphology score in test [1] was determined as 0.582. Further, the SARS-CoV-2 infection rate in test [2] is 17.5% (active).

`Nc1ccn([C@H]2C[C@H](O)[C@@H](CO)O2)c(=O)n1` [torcitabine] (10 µM): in test [1], the morphology score was -0.00729. In test [2], the SARS-CoV-2 infection rate was 108% (inactive).

Regarding `O=C(O)C1=CCNCC1` [isoguvacine] (10 µM), the morphology score in test [1] was determined as 0.0662. Besides, in test [2], the SARS-CoV-2 infection rate is 99.5% (inactive).
